Screening data as filed in PubChem.
The list is not random: actives were taken first. Their share in the collection is about 2.2%.
Abeta rescue = A-beta toxicity reversal in yeast | yeast expressing A-beta42, growth rescue, OD600, 48 h; response scale: 0% DMSO, 100% iron-clioquinol control | Potency, µM (doses to about 46.1 µM), actives largely listed as activators | actives 0.063% (n = 410,000); note: nearly all actives have a fitted effect of over 55% in size
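Yeast A-beta toxicity model in growth medium with pinned compounds, 48 h at 30 C; growth read as absorbance at 600 nm. Normalized to FeCl3/clioquinol equimolar mix (positive) and DMSO (negative).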
FUS yeast rescue = rescues growth of FUS-expressing yeast | S. cerevisiae FUS-expressing, growth rescue, OD600, 24 h | actives 0.24% (n = 390,000) | Potency, µM (titrated, usually from 76.6 µM), hits mostly activators; note: nearly all actives have a fitted effect of over 55% in size
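Quantitative HTS measuring growth restoration of FUS-toxic yeast. Galactose-induced cells (OD 0.005) were exposed 24hr at 30C to compounds at several concentrations, then absorbance at 600 nm was recorded.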
aSyn rescue = inhibitors of alpha-synuclein toxicity in yeast; Yeast expressing alpha-synuclein, growth rescue, BacTiter-Glo, 24 h; Potency, µM (doses to about 46.1 µM), hits mostly activators; actives 0.14% (n = 370,000); note: nearly all actives have a fitted effect of over 65% in size
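Galactose-induced alpha-syn yeast (OD600=0.02, raffinose-pregrown) + pinned cpd, 24 hr, 30 deg C; growth by BacTiter-Glo luminescence. Growth restoration scores as activation.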
TDP43 rescue = rescues yeast growth from TDP-43 toxicity | TDP-43 expressing yeast growth rescue, BacTiter-Glo, 24 h | Potency, µM (doses to about 46.1 µM), most hits filed as activators | actives 1.8% (n = 410,000) | AID 652104; note: nearly all actives have a fitted effect of over 50% in size
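Cell-based yeast growth screen: TDP-43 expression induced in galactose, inoculum OD600=0.02 after raffinose pregrowth to mid-log. Read-out BacTiter-Glo luminescence at 24 hr, 30 deg C; inhibition of toxicity seen as signal increase.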
Mito fusion act = inhibitors of mitochondrial division or activators of mitochondrial fusion; S. cerevisiae fusion-defective mutant growth rescue, CellTiterGlo 48 h; actives 0.23% (n = 320,000); Potency, µM (series often up to 46.1 µM), hits mostly activators; note: nearly all actives have a fitted effect of over 45% in size
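Read-out: ATP-based luminescence (CellTiterGlo, 10 min ambient) reporting growth of fusion-defective ts yeast after 48 hours at 37C on glycerol/ethanol YPEG medium in the presence of compound.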
Hits are given with their value; - = inactive; ? = inconclusive; . = no result given; [ ] = dose if it differs, or a comment. Calls come from the whole dose curve; as a rule, active = well fitted curve in the direction sought with a large enough effect; inconclusive = small, poorly fitted or top-dose-only effect, or another doubt; inactive = no such curve, though single readings can be large; an effect the other way counts as inactive or inconclusive.

SMILES	Abeta rescue	FUS yeast rescue	aSyn rescue	TDP43 rescue	Mito fusion act
COCCNC(=O)[C@@H]1CSC2c3ccc(OC)c(OC)c3C(=O)N21 (stereo partly drawn)	-	-	-	2.82µM	?
O=C(CCS(=O)(=O)c1nc(-c2cccs2)cc(C(F)(F)F)n1)Nc1ccc(Br)cc1	-	-	.	?	.
CC(=O)Nc1ccc(S(=O)(=O)Nc2nc3ccccc3nc2N2CCOCC2)cc1	-	-	-	-	.
O=C(Nc1ncc2c(n1)-c1ccccc1CC2)c1cccc(Cl)c1	-	.	-	13µM	-
CC1CCCN(S(=O)(=O)c2ccc(S(=O)(=O)NC(C)c3cccs3)cc2)C1 (stereo not drawn)	-	32µM	-	-	-
Cc1cc(/C=N/NC(N)=S)c(C)n1-c1ccc(Cl)cc1	10µM	?	-	?	-
O=C1CC(c2cccc(Cl)c2)c2cc3c(cc2N1)CCC3 (stereo not drawn)	-	-	4µM	-	-
COc1ccc(C)cc1NC(=O)Cn1cc(S(=O)(=O)N2CCC(C)CC2)c2ccccc2c1=O	-	-	.	-	.
CC(C)(C)c1ccc(NC(=O)C2CCCN(c3cnccn3)C2)cc1 (stereo not drawn)	-	-	-	-	12.6µM
O=C(c1ccco1)N1CCN(c2nc3ccc(Cl)cc3s2)CC1	-	-	.	11.2µM	.
Clc1ccccc1C1=CC(c2ccco2)n2ncnc2N1 (stereo not drawn)	-	-	-	14µM	-
CCOc1ccc(OCC)c(Nc2nc3ccc(Cl)cc3n3cnnc23)c1	-	-	.	-	.
COc1ccc(OCc2nnnn2-c2ccccc2)cc1	-	-	-	-	-
CCOc1ccc(C2=Nn3c(CC)nnc3SC2)cc1	-	-	-	18µM	-
O=C(CCS(=O)(=O)c1nc(-c2ccc3c(c2)OCO3)cc(C(F)(F)F)n1)Nc1ccc(F)cc1F	-	-	.	12.6µM	.
O=C(c1ccc2c(Cl)c3c(nc2c1)CCCC3)N1CCN(c2ccc(F)cc2)CC1	-	-	-	16µM	-
O=C1C=C(c2ccc3c(c2)OCO3)C[C@@H](c2ccc(F)cc2)C1	-	-	-	?	-
CCOc1cc(/C=N\O)cc(Cl)c1OCC	-	-	-	10µM	-
Cc1cccc(-c2nc(C)c(CCNC(=O)C(=O)Nc3c(C)cc(C)cc3C)s2)c1	-	-	-	-	.
C=Cc1ccc(Cn2c(=O)n(-c3ccccc3C)c(=O)c3c4c(sc32)CN(C(C)=O)CC4)cc1	-	?	.	?	.
Cc1ccc(C(=O)Nc2ccc3ncccc3c2)cc1	-	-	-	-	-
CC(C)[C@H](NC(=O)OC(C)(C)C)c1cc(C(=O)NC2CC2)c(N)s1	-	-	-	-	.
CCC(Oc1ccc(F)cc1)C(=O)Nc1nc2c(s1)CCCC2 (stereo not drawn)	?	-	.	11µM	.
CCOC(=O)c1c(CN2CCN(C)CC2)oc2ccc(O)cc12	-	-	-	-	-
C(=C\c1nc(-c2ccncc2)no1)/c1ccccc1	-	-	-	11.2µM	-
SMILES	Abeta rescue	FUS yeast rescue	aSyn rescue	TDP43 rescue	Mito fusion act
CCCCCN(C(=O)CCC(=O)OCC(=O)c1ccc(F)c(F)c1)c1c(N)n(CCCC)c(=O)[nH]c1=O	-	28µM	-	-	-
COc1cc(OC)c(NC(=O)C(NS(=O)(=O)c2cccc3nsnc23)c2ccccc2)cc1Cl (stereo not drawn)	-	22µM	.	-	.
O=C(CN1CCN(S(=O)(=O)c2ccc(F)cc2)CC1)Nc1ccc(F)cc1F	.	-	-	-	35µM
Cc1nc(C)c(CCNS(=O)(=O)c2ccc(F)cc2)s1	-	-	-	-	.
CCOC(=O)c1c(-c2ccccc2)oc2ccc(O)cc12	-	-	-	?	-
O=C(c1ccc2c(=O)n3c(nc2c1)CCCCC3)N1CCN(c2cccc(Cl)c2)CC1	-	?	-	35µM	-
CCOC(=O)c1noc2ncn(CC(=O)Nc3ccc(F)cc3Cl)c(=O)c12	-	-	-	-	.
COc1cc(F)c(C2=CC(=O)C[C@H](c3ccc(F)cc3)C2)cc1F	-	-	-	?	-
CC12CCC(O)CC1=CCC1C2CCC2(C)C1CCC21CCC(=O)O1 (stereo not drawn)	-	.	-	-	20µM
CCc1ccc(OCC(=O)N(Cc2ccc(C)o2)C2CCS(=O)(=O)C2)cc1 (stereo not drawn)	-	-	.	-	.
Cc1ccc(Cn2c(C(C)NC(=O)c3ccccc3)nc3ccccc32)cc1 (stereo not drawn)	-	-	.	?	.
Cc1cc(C)c(Cn2cnc(-c3ccc([N+](=O)[O-])cc3)c2)c(C)c1	-	-	-	-	-
COCCCNc1ccn2nc(-c3ccc(Cl)cc3)cc2n1	-	-	-	11µM	.
COc1cc(C(=O)NC(=S)Nc2nc(-c3ccc(F)cc3)cs2)cc(OC)c1OC	-	-	-	-	-
Cc1ccc(C(=O)NCC(c2cccs2)S(=O)(=O)c2ccccc2)cc1C (stereo not drawn)	-	-	.	-	.
S=C(NCCCc1ccccc1)Nc1ccccc1	20µM	-	-	-	-
COc1ccc(NC(=O)C2Cc3c(-c4cccc(C(C)=O)c4)ccnc3O2)cc1 (stereo not drawn)	-	-	-	22µM	.
O/N=C/c1ccnc(SCc2ccc(Cl)cc2)n1	-	-	-	10µM	-
COc1ccc(NC(=O)C2CCCN(C(=O)c3cnn(-c4ccccc4)c3-n3cccc3)C2)cc1 (stereo not drawn)	-	?	.	-	.
C=CCn1c(SCC(=O)Nc2cc3oc4ccccc4c3cc2OC)nnc1-c1cnccn1	-	-	-	-	-
COc1cc(OC)c2c(=O)cc(-c3cccnc3)oc2c1	-	-	?	-	-
Cc1ccc2onc(CC(=O)N3CCN(c4ccc(F)cc4)CC3)c2c1	-	-	.	12.6µM	.
CCc1c(O)nc(SCC(=O)Nc2ccc(Cl)cc2)n(-c2ccccc2)c1=O	-	?	-	-	.
COc1cc(C(=O)NCC(=O)OCC(=O)c2cccc3ccccc23)cc(OC)c1OC	-	13µM	-	-	-
Cc1ccc(C)c(NC(=O)CN(C)S(=O)(=O)c2cccc3nsnc23)c1	-	-	.	-	.
SMILES	Abeta rescue	FUS yeast rescue	aSyn rescue	TDP43 rescue	Mito fusion act
COc1ccccc1N1CCN(C(c2ccccn2)c2nnnn2C2CCCCC2)CC1 (stereo not drawn)	-	-	-	-	-
CCCC1CCC(c2ccc(/C(N)=N/O)cc2)CC1 (stereo not drawn)	-	-	-	3.5µM	?
c1ccc(-n2ncc3c(NCC4CCCO4)ncnc32)cc1 (stereo not drawn)	-	-	-	-	-
CC1CCCCN1CCCNC(=O)c1cc(Sc2cccc(Cl)c2)nc2ccccc12 (stereo not drawn)	-	-	.	-	.
CCCCCCSc1ccc([C@H]2N[C@@](C)(C(=O)OC)[C@H]3C(=O)N(C)C(=O)[C@@H]23)cc1	-	12.6µM	?	?	-
COc1ccccc1/C=C1\NC(=S)N(CC2CCCO2)C1=O (stereo not drawn)	-	-	-	14.1µM	-
CCOc1ccc(C2C=C(c3ccccc3)Nc3nnnn32)cc1 (stereo not drawn)	-	-	-	-	-
COc1ccc(C)cc1NC(=O)CN1CCN(S(=O)(=O)c2ccc(F)cc2)CC1	-	-	-	-	-
Cc1cccc(C(=O)N2CCC(n3nnc4cc(F)ccc43)CC2)c1	-	-	-	22µM	-
Cc1ccc(NS(=O)(=O)c2ccc3[nH]c4c(c3c2)CCCCC4)cc1	-	?	.	-[9.22 µM]	.
CN(C(=O)c1oc(=O)c2ccccc2c1-c1ccccc1)c1cccc(Cl)c1	-	-	.	25.1µM	.
